Reference: PubChem BioAssay
Active and inactive are the calls of the source.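 The calls were made as follows: active = inhibition at or above 50% relative to wild type and mutant plate controls; inactive = inhibition below 50%.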

test: inhibitors of Chlamydomonas gravitaxis, primary screen, whole organism, Chlamydomonas reinhardtii, WT vs cilia-less mutant, absorbance, 96-well (AID 463189); conditions: OD600 absorbance, 2 days, at 10 µM, stronger effect = higher value;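 also: 0% = wild type cc124 cells in DMSO and 100% = ciliumless bld1 mutant cells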

SMILES	inhibition
OCCN1CCN(CC/C=C2/c3ccccc3Sc3ccc(C(F)(F)F)cc32)CC1	15.6% (inactive)
N=c1ccn2c(n1)OC1[C@@H](O)[C@@H](CO)O[C@H]12 (stereo partly specified)	-5.06% (inactive)
CCC1(C)CC(=O)NC1=O (stereo unspecified)	1.95% (inactive)
c1ccc(CN2CCC3(CCCc4ccccc43)CC2)cc1	89% (active)
CNC(=O)[C@H]1O[C@@H](n2cnc3c(N)ncnc32)C(O)[C@H]1O (stereo partly specified)	1.69% (inactive)
CSc1nc(N)c2ncn([C@@H]3O[C@H](COP(=O)(O)OP(=O)(O)OP(=O)(O)O)[C@H](O)C3O)c2n1 (stereo partly specified)	-3.46% (inactive)
Oc1ccc(Cn2cc[nH]c2=S)cc1	7.18% (inactive)
NC1(C(=O)O)CCc2cc(C(=O)O)ccc21 (stereo unspecified)	4.42% (inactive)
O=C(O)/C=C/c1cnc[nH]1	1.11% (inactive)
Cn1cc(C(F)(F)F)nc1-c1ccc(OCC(O)CNCCOc2ccc(O)c(C(N)=O)c2)cc1 (stereo unspecified)	-6.96% (inactive)
CO/N=C(\C(=O)N[C@@H]1C(=O)N2C(C(=O)O)=C(COC(C)=O)CS[C@H]12)c1csc(N)n1 (stereo in doubt)	6.36% (inactive)
Nc1ncn([C@@H]2O[C@H](CO)[C@@H](O)[C@H]2O)c(=O)n1	3.22% (inactive)
O=c1ccn([C@@H]2O[C@H](COP(=O)(O)OP(=O)(O)O)[C@@H](O)[C@H]2O)c(=O)[nH]1	13.9% (inactive)
CN1CCc2cccc3c2C1Cc1ccc(O)c(O)c1-3 (stereo unspecified)	-7.51% (inactive)
C=CC(N)CCC(=O)O (stereo unspecified)	-6.67% (inactive)
COc1ccc2c(c1)CCC1C2CC[C@@]2(C)C1CC[C@@H]2NCCCCCCN1C(=O)C=CC1=O (stereo partly specified)	1.37% (inactive)
